# Assay results as given in the supplement of paper PMC8728848.
# This is one part of a sample in which the strongest signals are shown more often than they occur.
# B1: EULS2 M4 (Oryza sativa) (protein)
# chain: MVYCRANPNYAMTARNGAVVLAPANPKDEYQHWIKDMRWSTSIKDEEGYPAFALVNKATGQAIKHSLGQSHPVRLVPYNPEVMDESVLWTESRDVGNGFRCIRMVNNIYLNFDAFHGDKYHGGVRDGTDIVLWKWCEGDSLRWKIQPYYILEQKLISEEDLNSAVDHHHHHH
# Assays:
# Test in all cases: glycan array binding signal (z-score within array); higher = stronger binding
# Conditions in all cases: glycan notation: IUPAC condensed, linker removed
# [1] = molecular target: Fuc(a1-2)Gal(b1-4)GlcNAc(b1-3)Gal(b1-4)GlcNAc
# Procedure, shortened: (§1)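 Glycan array data were curated from 3228 arrays in the Consortium for Functional Glycomics database and kept only where the protein sequence was available. Glycan names were converted to IUPAC-condensed notation, and columns mapping to the same glycan were averaged. The binding signal is a within-array Z-score, averaged across arrays of the same protein sequence at different concentrations or buffers and across linkers. Negative Z-scores can be read as non-binding.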
# [2] = molecular target: Fuc(a1-2)Gal(b1-4)GlcNAc(b1-6)GalNAc
# Procedure, shortened: as §1
# [3] = molecular target: Fuc(a1-2)[GalNAc(a1-3)]Gal
# Procedure, shortened: as §1
# [4] = molecular target: Fuc(a1-2)[GalNAc(a1-3)]Gal(b1-3)GalNAc(b1-3)Gal(a1-4)Gal(b1-4)Glc
# Procedure, shortened: as §1
# [5] = molecular target: Fuc(a1-2)[GalNAc(a1-3)]Gal(b1-4)[Fuc(a1-3)]GlcNAc
# Procedure, shortened: as §1
# [6] = molecular target: Fuc(a1-3)[Gal3S(b1-4)]GlcNAc6S
# Procedure, shortened: as §1
# [7] = molecular target: Gal(a1-3)Gal(b1-4)GlcNAc(b1-6)GalNAc
# Procedure, shortened: as §1
# [8] = molecular target: Gal(a1-3)[Gal(a1-4)]Gal(b1-4)GlcNAc
# Procedure, shortened: as §1
# [9] = molecular target: Gal(b1-3)GlcNAc(a1-3)Gal(b1-4)GlcNAc
# Procedure, shortened: as §1
# [10] = molecular target: Gal(b1-3)GlcNAc(b1-2)Man(a1-3)[Gal(b1-3)GlcNAc(b1-2)Man(a1-6)]Man(b1-4)GlcNAc(b1-4)GlcNAc
# Procedure, shortened: as §1
# [11] = molecular target: Gal(b1-3)GlcNAc(b1-2)Man(a1-3)[GlcNAc(b1-4)][Gal(b1-3)GlcNAc(b1-2)Man(a1-6)]Man(b1-4)GlcNAc(b1-4)GlcNAc
# Procedure, shortened: as §1
# [12] = molecular target: Gal(b1-3)[GlcNAc(b1-6)]GalNAc
# Procedure, shortened: as §1
# [13] = molecular target: Gal(b1-4)GlcNAc(b1-2)Man
# Procedure, shortened: as §1
# [14] = molecular target: Gal(b1-4)GlcNAc(b1-2)Man(a1-3)Man(b1-4)GlcNAc(b1-4)GlcNAc
# Procedure, shortened: as §1
# [15] = molecular target: Gal(b1-4)GlcNAc(b1-2)Man(a1-3)[Man(a1-6)]Man(b1-4)GlcNAc(b1-4)GlcNAc
# Procedure, shortened: as §1
# [16] = molecular target: Gal(b1-4)GlcNAc(b1-3)Gal(b1-4)GlcNAc(b1-2)[Gal(b1-4)GlcNAc(b1-3)Gal(b1-4)GlcNAc(b1-6)]Man(a1-6)[Gal(b1-4)GlcNAc(b1-3)Gal(b1-4)GlcNAc(b1-2)Man(a1-3)]Man(b1-4)GlcNAc(b1-4)GlcNAc
# Procedure, shortened: as §1
# [17] = molecular target: Gal(b1-4)GlcNAc(b1-3)Gal(b1-4)GlcNAc(b1-3)Gal(b1-4)GlcNAc(b1-3)Gal(b1-4)GlcNAc(b1-3)Gal(b1-4)GlcNAc(b1-2)Man(a1-3)[Gal(b1-4)GlcNAc(b1-3)Gal(b1-4)GlcNAc(b1-3)Gal(b1-4)GlcNAc(b1-3)Gal(b1-4)GlcNAc(b1-3)Gal(b1-4)GlcNAc(b1-2)Man(a1-6)]Man(b1-4)GlcNAc(b1-4)GlcNAc
# Procedure, shortened: as §1
# [18] = molecular target: Gal(b1-4)GlcNAc(b1-3)Gal(b1-4)GlcNAc(b1-3)Gal(b1-4)GlcNAc(b1-3)Gal(b1-4)GlcNAc(b1-3)Gal(b1-4)GlcNAc(b1-2)[Gal(b1-4)GlcNAc(b1-3)Gal(b1-4)GlcNAc(b1-3)Gal(b1-4)GlcNAc(b1-3)Gal(b1-4)GlcNAc(b1-3)Gal(b1-4)GlcNAc(b1-6)]Man(a1-6)[Gal(b1-4)GlcNAc(b1-3)Gal(b1-4)GlcNAc(b1-3)Gal(b1-4)GlcNAc(b1-3)Gal(b1-4)GlcNAc(b1-3)Gal(b1-4)GlcNAc(b1-2)Man(a1-3)]Man(b1-4)GlcNAc(b1-4)[Fuc(a1-6)]GlcNAc
# Procedure, shortened: as §1
# [19] = molecular target: Gal(b1-4)GlcNAc(b1-6)GalNAc
# Procedure, shortened: as §1
# [20] = molecular target: Gal3S(b1-4)Glc
# Procedure, shortened: as §1
# [21] = molecular target: Gal3S6S(b1-4)GlcNAc
# Procedure, shortened: as §1
# [22] = molecular target: Gal6S(b1-4)GlcNAc6S
# Procedure, shortened: as §1
# [23] = molecular target: GalNAc(a1-3)GalNAc
# Procedure, shortened: as §1
# [24] = molecular target: Glc(a1-6)Glc(a1-6)Glc
# Procedure, shortened: as §1
# [25] = molecular target: GlcNAc(b1-2)Gal(b1-3)GalNAc
# Procedure, shortened: as §1
# [26] = molecular target: GlcNAc(b1-2)Man(a1-3)[GlcNAc(b1-2)Man(a1-6)]Man(b1-4)GlcNAc(b1-4)[Fuc(a1-6)]GlcNAc
# Procedure, shortened: as §1
# [27] = molecular target: GlcNAc(b1-2)[GlcNAc(b1-4)]Man(a1-3)[GlcNAc(b1-4)][GlcNAc(b1-2)Man(a1-6)]Man(b1-4)GlcNAc(b1-4)GlcNAc
# Procedure, shortened: as §1
# [28] = molecular target: GlcNAc(b1-3)Gal(b1-4)GlcNAc(b1-2)[GlcNAc(b1-3)Gal(b1-4)GlcNAc(b1-6)]Man(a1-6)[GlcNAc(b1-3)Gal(b1-4)GlcNAc(b1-2)Man(a1-3)]Man(b1-4)GlcNAc(b1-4)GlcNAc
# Procedure, shortened: as §1
# [29] = molecular target: GlcNAc(b1-3)Gal(b1-4)GlcNAc(b1-3)Gal(b1-4)GlcNAc(b1-2)[GlcNAc(b1-3)Gal(b1-4)GlcNAc(b1-3)Gal(b1-4)GlcNAc(b1-6)]Man(a1-6)[GlcNAc(b1-3)Gal(b1-4)GlcNAc(b1-3)Gal(b1-4)GlcNAc(b1-2)Man(a1-3)]Man(b1-4)GlcNAc(b1-4)[Fuc(a1-6)]GlcNAc
# Procedure, shortened: as §1
# [30] = molecular target: GlcNAc(b1-3)Gal(b1-4)GlcNAc(b1-6)[Gal(b1-3)]GalNAc
# Procedure, shortened: as §1
# [31] = molecular target: GlcNAc(b1-4)GlcNAc(b1-4)GlcNAc
# Procedure, shortened: as §1
# [32] = molecular target: Man(a1-2)Man(a1-3)[Man(a1-2)Man(a1-6)]Man(a1-6)[Man(a1-2)Man(a1-2)Man(a1-3)]Man(b1-4)GlcNAc(b1-4)GlcNAc
# Procedure, shortened: as §1
# [33] = molecular target: Man(a1-6)Man
# Procedure, shortened: as §1
# [34] = molecular target: Neu5Ac(a2-3)Gal(b1-3)]Neu5Ac(a2-3)Gal(b1-4)]GlcNAc
# Procedure, shortened: as §1
# [35] = molecular target: Neu5Ac(a2-3)Gal(b1-4)GlcNAc(b1-2)Man
# Procedure, shortened: as §1
# [36] = molecular target: Neu5Ac(a2-3)Gal(b1-4)GlcNAc(b1-3)Gal(b1-4)GlcNAc(b1-6)[Gal(b1-3)]GalNAc
# Procedure, shortened: as §1
# [37] = molecular target: Neu5Ac(a2-3)Gal(b1-4)GlcNAc(b1-6)GalNAc
# Procedure, shortened: as §1
# [38] = molecular target: Neu5Ac(a2-3)Gal(b1-4)GlcNAc(b1-6)[Gal(b1-3)]GalNAc
# Procedure, shortened: as §1
# [39] = molecular target: Neu5Ac(a2-3)Gal(b1-4)GlcNAc6S
# Procedure, shortened: as §1
# [40] = molecular target: Neu5Ac(a2-3)Gal(b1-4)[Fuc(a1-3)]GlcNAc(b1-3)Gal(b1-4)GlcNAc
# Procedure, shortened: as §1
# [41] = molecular target: Neu5Ac(a2-3)Gal(b1-4)[Fuc(a1-3)]GlcNAc6S
# Procedure, shortened: as §1
# [42] = molecular target: Neu5Ac(a2-3)GalNAc
# Procedure, shortened: as §1
# [43] = molecular target: Neu5Ac(a2-3)GalNAc(b1-4)GlcNAc
# Procedure, shortened: as §1
# [44] = molecular target: Neu5Ac(a2-6)Gal(b1-4)GlcNAc(b1-2)Man(a1-3)Man(b1-4)GlcNAc(b1-4)GlcNAc
# Procedure, shortened: as §1
# [45] = molecular target: Neu5Ac(a2-6)Gal(b1-4)GlcNAc(b1-3)Gal(b1-3)GlcNAc
# Procedure, shortened: as §1
# [46] = molecular target: Neu5Ac(a2-6)Gal(b1-4)GlcNAc(b1-3)Gal(b1-4)[Fuc(a1-3)]GlcNAc(b1-3)Gal(b1-4)[Fuc(a1-3)]GlcNAc
# Procedure, shortened: as §1
# [47] = molecular target: Neu5Ac(a2-6)Gal(b1-4)GlcNAc(b1-3)[Neu5Ac(a2-6)Gal(b1-4)GlcNAc(b1-6)]GalNAc
# Procedure, shortened: as §1
# [48] = molecular target: Neu5Ac(a2-6)Gal(b1-4)GlcNAc(b1-6)[Gal(b1-3)GlcNAc(b1-3)]Gal(b1-4)Glc
# Procedure, shortened: as §1
# [49] = molecular target: Neu5Ac(a2-8)Neu5Ac(a2-8)Neu5Ac
# Procedure, shortened: as §1
# [50] = molecular target: Neu5Ac(b2-6)GalNAc
# Procedure, shortened: as §1
# [51] = molecular target: Neu5Gc(a2-3)Gal(b1-4)GlcNAc(b1-3)Gal(b1-4)GlcNAc(b1-2)Man(a1-3)[Neu5Gc(a2-3)Gal(b1-4)GlcNAc(b1-3)Gal(b1-4)GlcNAc(b1-2)Man(a1-6)]Man(b1-4)GlcNAc(b1-4)GlcNAc
# Procedure, shortened: as §1
# [52] = molecular target: Neu5Gc(b2-6)Gal(b1-4)GlcNAc
# Procedure, shortened: as §1
binder,measurement,setting,value
B1,glycan array binding signal (z-score),[1],-0.01
same,glycan array binding signal (z-score),[2],-0.469
same,glycan array binding signal (z-score),[3],-0.348
same,glycan array binding signal (z-score),[4],-0.473
same,glycan array binding signal (z-score),[5],-0.416
same,glycan array binding signal (z-score),[6],-0.356
same,glycan array binding signal (z-score),[7],0.31
same,glycan array binding signal (z-score),[8],7
same,glycan array binding signal (z-score),[9],-0.21
same,glycan array binding signal (z-score),[10],-0.259
same,glycan array binding signal (z-score),[11],4.91
same,glycan array binding signal (z-score),[12],-0.511
same,glycan array binding signal (z-score),[13],-0.202
same,glycan array binding signal (z-score),[14],2.57
same,glycan array binding signal (z-score),[15],7.18
same,glycan array binding signal (z-score),[16],6.97
same,glycan array binding signal (z-score),[17],-0.273
same,glycan array binding signal (z-score),[18],4.92
same,glycan array binding signal (z-score),[19],-0.124
same,glycan array binding signal (z-score),[20],0.203
same,glycan array binding signal (z-score),[21],-0.485
same,glycan array binding signal (z-score),[22],-0.349
same,glycan array binding signal (z-score),[23],-0.218
same,glycan array binding signal (z-score),[24],0.287
same,glycan array binding signal (z-score),[25],-0.527
same,glycan array binding signal (z-score),[26],-0.215
same,glycan array binding signal (z-score),[27],-0.288
same,glycan array binding signal (z-score),[28],0.417
same,glycan array binding signal (z-score),[29],-0.364
same,glycan array binding signal (z-score),[30],-0.431
same,glycan array binding signal (z-score),[31],-0.101
same,glycan array binding signal (z-score),[32],-0.4
same,glycan array binding signal (z-score),[33],0.713
same,glycan array binding signal (z-score),[34],-0.232
same,glycan array binding signal (z-score),[35],7.63
same,glycan array binding signal (z-score),[36],-0.233
same,glycan array binding signal (z-score),[37],-0.226
same,glycan array binding signal (z-score),[38],-1.27
same,glycan array binding signal (z-score),[39],4.39
same,glycan array binding signal (z-score),[40],0.35
same,glycan array binding signal (z-score),[41],-0.364
same,glycan array binding signal (z-score),[42],0.083
same,glycan array binding signal (z-score),[43],0.042
same,glycan array binding signal (z-score),[44],-0.572
same,glycan array binding signal (z-score),[45],2.81
same,glycan array binding signal (z-score),[46],4.01
same,glycan array binding signal (z-score),[47],7.46
same,glycan array binding signal (z-score),[48],-0.428
same,glycan array binding signal (z-score),[49],-0.325
same,glycan array binding signal (z-score),[50],0.656
same,glycan array binding signal (z-score),[51],-0.344
same,glycan array binding signal (z-score),[52],-0.504
